In PubChem BioAssay (EPA / NIEHS) one finds outcome and AC50 data, which are given here for five molecules.

The target in test [1] is Transcriptional activator Myb (Homo sapiens) (UniProt P10242). In words: ATG_Myb_CIS: Attagene CIS-FACTORIAL HepG2 Assay for human Myeloblastosis (Myb) Proto-Oncogene Transcription Factor (AID 2282986). To be noted: HepG2 Attagene CIS-FACTORIAL Myb reporter transcription; actives raise or lower the signal. The gist of the method: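 Transiently transfected HepG2 cells, treated 24 h. Reporter mRNA quantified by RT-PCR/capillary electrophoresis; bidirectional fit relative to DMSO.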
Sequence of Transcriptional activator Myb (Homo sapiens) (P10242 whole entry, looked up): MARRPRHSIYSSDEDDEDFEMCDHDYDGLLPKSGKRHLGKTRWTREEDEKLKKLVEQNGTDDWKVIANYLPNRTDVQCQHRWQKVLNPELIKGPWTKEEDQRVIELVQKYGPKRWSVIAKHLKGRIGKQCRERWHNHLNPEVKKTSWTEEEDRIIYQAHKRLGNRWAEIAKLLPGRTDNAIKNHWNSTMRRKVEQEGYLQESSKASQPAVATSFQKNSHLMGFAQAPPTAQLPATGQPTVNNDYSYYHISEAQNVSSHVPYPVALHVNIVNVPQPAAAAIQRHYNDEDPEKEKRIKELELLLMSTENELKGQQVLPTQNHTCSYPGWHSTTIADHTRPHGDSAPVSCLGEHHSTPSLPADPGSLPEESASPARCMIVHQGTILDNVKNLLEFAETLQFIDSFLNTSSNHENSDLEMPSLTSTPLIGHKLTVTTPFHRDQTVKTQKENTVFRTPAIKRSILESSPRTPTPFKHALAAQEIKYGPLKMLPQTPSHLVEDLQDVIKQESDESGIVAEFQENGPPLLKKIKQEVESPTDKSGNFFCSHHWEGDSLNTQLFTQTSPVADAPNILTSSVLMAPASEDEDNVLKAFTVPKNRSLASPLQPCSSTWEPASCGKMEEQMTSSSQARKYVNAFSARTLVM

Test [2] has as its target Nuclear respiratory factor 1 (Homo sapiens) (UniProt Q16656). In words: ATG_NRF1_CIS: Attagene CIS-FACTORIAL HepG2 Assay for human Nuclear Respiratory Factor 1 (NRF1) Orphan Gene (AID 2282987). As to conditions: HepG2 NRF1 cis-element reporter, Attagene multiplex; actives raise or lower the signal. The gist of the method: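 Cells (HepG2, transient MRTU transfection) are exposed to compound for 24 h, then RNA isolated and reporter mRNA amplified and fluorescently labelled. Fragments are separated by capillary electrophoresis; signal change is fitted bidirectionally relative to DMSO.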

Test [3] is described as follows: ATG_NFI_CIS: Attagene CIS-FACTORIAL HepG2 Assay for human Nuclear Factor I (NFI) (AID 2282989). To be noted: HepG2 cis-regulatory reporter, NFI response element transcription; actives raise or lower the signal. The method in brief: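 Cells: human liver HepG2, transiently transfected with promoter-regulated reporter transcription units. Exposure 24 h. Detection: fluorescent RT-PCR products separated by capillary electrophoresis, normalised to DMSO negative control.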

For test [4], the target named is Myc proto-oncogene protein (Homo sapiens) (UniProt P01106). In words: ATG_Myc_CIS: Attagene CIS-FACTORIAL HepG2 Assay for human Myelocytomatosis (Myc) Proto-Oncogene Transcription Factor (AID 2282990). To be noted: HepG2, Attagene cis-reporter transcription factor activity; actives raise or lower the signal. The method in brief:
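Multiplexed cis-reporter transcription in HepG2 cells after 24 h chemical treatment. Reporter mRNA measured by RT-PCR and capillary electrophoresis fluorescence; activity fitted bidirectionally against DMSO control.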

Test [5] is described as follows: ATG_NF_kB_CIS: Attagene CIS-FACTORIAL HepG2 Assay for human Nuclear Factor Kappa B (NF-kB) (AID 2282991). To be noted: HepG2 Attagene cis-factorial NF-kB reporter mRNA; actives raise or lower the signal. The gist of the method: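 Measures mRNA induction of an NF-kB-responsive cis-element reporter in HepG2 cells transfected with multiple reporter units, sampled 24 h post-dosing; quantified by fluorescence after RT-PCR and capillary electrophoresis, fitted for activation or inhibition against DMSO.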

Test [6] in a line: ATG_NRF2_ARE_CIS: Attagene CIS-FACTORIAL HepG2 Assay for human Nuclear Factor Erythroid 2 Related Factor 2 (NFR2) response to Antioxidant Response Elements (ARE) (AID 2282992). As to conditions: HepG2 Attagene ARE/NRF2 reporter, transcription factor activity; actives raise or lower the signal. The gist of the method: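 Readout: reporter mRNA quantified by RT-PCR plus FAM-labelled primer extension, HpaI digestion and capillary electrophoresis, 24 h after dosing transfected HepG2 cells. Gain or loss of signal is fitted bidirectionally against DMSO baseline.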

The nature of test [7]: ATG_Oct_MLP_CIS: Attagene CIS-FACTORIAL HepG2 Assay for human Octamer-Binding Transcription Factor (Oct) (AID 2282993). As to conditions: HepG2 Attagene cis-factorial Oct reporter, mRNA; actives raise or lower the signal. The method in brief:
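HepG2, transient MRTU transfection, cis promoter elements; 24 h dosing; RT-PCR/CE fluorescence read-out of reporter mRNA; fit both directions vs DMSO.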

A short description of test [8]: BSK_3C_TissueFactor: BioMAP Diversity Plus: 3C Assay for Tissue Factor Biomarker Activity (AID 2282997). As to conditions: BioMAP 3C HUVEC, tissue factor biomarker readout; actives raise or lower the signal. The gist of the method:
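After a 24 h chemical exposure of primary human umbilical vein endothelial cells, Tissue Factor levels were quantified by ELISA.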

Test [9] can be described thus: BSK_3C_uPAR: BioMAP Diversity Plus: 3C Assay for Urokinase-type plasminogen activator receptor (uPAR) Biomarker Activity (AID 2282998). To be noted: BioMAP 3C HUVEC, uPAR biomarker ELISA; actives raise or lower the signal. The method in brief:
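A multiplexed primary-cell system built on human umbilical vein endothelium was used, with chemical present for 24 h before reading. Cell-surface uPAR was detected by ELISA; signal change in either direction counted against DMSO.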

A short description of test [10]: BSK_3C_VCAM1: BioMAP Diversity Plus: 3C Assay for Vascular cell adhesion molecule 1 (VCAM1) Biomarker Activity (AID 2282999). To be noted: BioMAP 3C HUVEC, VCAM1 ELISA, cytokine-stimulated; actives raise or lower the signal. The gist of the method:
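Vascular primary endothelium (human umbilical vein) was exposed to chemicals and assayed 24 h later. VCAM-1 levels came from ELISA, with DMSO serving as baseline for bidirectional fitting.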

Test [11] is described as follows: BSK_4H_Eotaxin3: BioMAP Diversity Plus: 4H Assay for Eotaxin 3 Biomarker Activity (AID 2283000).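 As to outcome: CCL26 protein level quantified by ELISA in parallel with SRB cytotoxicity check.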 As to conditions: primary human endothelial cells (HUVEC); actives raise or lower the signal. The method in brief: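 Chemicals were added to human umbilical vein endothelium cultures, and Eotaxin-3 was quantified by ELISA at 24 h. Values were derived by bidirectional fitting with DMSO serving as negative control and activity baseline.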

For test [12], the target named is human Peroxisome Proliferator-activated Receptor delta (PPARd), PPARD (gene 5467) (UniProt Q03181). Description: ATG_PPARd_TRANS: Attagene TRANS-FACTORIAL HepG2 Assay for human Peroxisome Proliferator-activated Receptor delta (PPARd) (AID 2283002; active = hit-call score of the fitted dose curve at least 0.9, where 1 is the maximum). The gist of the method: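 Multiplexed trans-activation format: HepG2 liver cells expressing exogenous NR-Gal4 chimeras and GAL4-UAS reporters were exposed for 24 h. Reporter mRNA was detected by RT-PCR with capillary electrophoresis fluorescence; activity fitted as gain of signal relative to DMSO.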
Sequence of human Peroxisome Proliferator-activated Receptor delta (PPARd), PPARD (gene 5467) (Q03181 whole entry, looked up, the tested form may be a part): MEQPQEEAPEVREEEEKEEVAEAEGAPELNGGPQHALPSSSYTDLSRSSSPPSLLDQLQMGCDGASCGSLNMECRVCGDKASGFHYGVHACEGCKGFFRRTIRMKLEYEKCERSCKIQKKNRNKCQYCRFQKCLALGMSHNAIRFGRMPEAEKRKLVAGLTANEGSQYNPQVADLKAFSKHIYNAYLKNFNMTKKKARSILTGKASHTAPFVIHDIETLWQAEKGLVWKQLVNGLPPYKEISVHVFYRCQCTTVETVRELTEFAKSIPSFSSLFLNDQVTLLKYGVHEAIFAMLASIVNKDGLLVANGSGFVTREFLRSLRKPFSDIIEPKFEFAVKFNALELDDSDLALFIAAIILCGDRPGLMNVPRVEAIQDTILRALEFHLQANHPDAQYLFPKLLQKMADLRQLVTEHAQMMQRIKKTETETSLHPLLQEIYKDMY

Read-out in test [13]: Intercellular Adhesion Molecule 1 (ICAM1), ICAM1 (gene 3383)
Description: BSK_3C_ICAM1: BioMAP Diversity Plus: 3C Assay for Intercellular Adhesion Molecule 1 (ICAM1) Biomarker Activity (AID 2283003). To be noted: primary human endothelial cells (HUVEC); actives raise or lower the signal. The method in brief:
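ELISA read-out of ICAM-1; HUVEC (primary human), 3C system, 24 h post-dosing; bidirectional fit vs DMSO baseline.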

The nature of test [14]: BSK_3C_Proliferation: Cell Proliferation Assessment in the BioMAP Diversity Plus: 3C Assay (AID 2283006).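 As to AC50: potency may reflect either rise or fall in cell number versus DMSO.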 As to conditions: primary human endothelial cells (HUVEC). The method in brief:
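HUVEC, sub-confluent; 48 h chemical exposure; 10% TCA fix, 0.1% SRB stain, A560 total protein. Gain or loss of signal fitted both directions vs DMSO control.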

The target of test [15] is Peroxisome proliferator-activated receptor gamma (Homo sapiens) (UniProt P37231). Description: ATG_PPARg_TRANS: Attagene TRANS-FACTORIAL HepG2 Assay for human Peroxisome Proliferator-activated Receptor-gamma (PPARg) (AID 2283007; active = hit-call score of the fitted dose curve at least 0.9, where 1 is the maximum). The gist of the method: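 Gain-of-signal endpoint relative to DMSO, derived from reporter mRNA levels quantified by RT-PCR and capillary electrophoresis. Cells were HepG2 transiently expressing a chimeric NR-Gal4 construct with GAL4-UAS reporters, exposed to chemicals for 24 h.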
Sequence of Peroxisome proliferator-activated receptor gamma (Homo sapiens) (P37231 whole entry, looked up, the tested form may be a part): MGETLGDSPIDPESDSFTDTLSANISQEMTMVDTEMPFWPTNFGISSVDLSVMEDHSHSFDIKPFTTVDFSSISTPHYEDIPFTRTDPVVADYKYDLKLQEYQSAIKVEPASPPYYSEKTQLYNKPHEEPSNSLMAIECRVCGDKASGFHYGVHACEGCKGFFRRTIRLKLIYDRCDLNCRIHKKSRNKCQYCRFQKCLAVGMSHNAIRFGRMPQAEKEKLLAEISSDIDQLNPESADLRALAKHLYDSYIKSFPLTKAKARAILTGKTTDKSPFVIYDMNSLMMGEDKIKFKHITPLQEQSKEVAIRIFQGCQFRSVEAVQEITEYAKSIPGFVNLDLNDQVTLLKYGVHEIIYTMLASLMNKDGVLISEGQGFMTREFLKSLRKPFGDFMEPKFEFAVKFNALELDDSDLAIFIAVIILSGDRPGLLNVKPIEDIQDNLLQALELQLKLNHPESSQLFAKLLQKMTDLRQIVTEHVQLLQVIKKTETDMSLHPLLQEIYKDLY

Test [16] has as its target Nuclear receptor subfamily 1 group I member 2 (Homo sapiens) (UniProt O75469). In words: ATG_PXR_TRANS: Attagene TRANS-FACTORIAL HepG2 Assay for human Pregnane X Receptor (PXR) (AID 2283008; active = hit-call score of the fitted dose curve at least 0.9, where 1 is the maximum). The method in brief:
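Trans-factorial format: exogenous NR-Gal4 fusion activity, not endogenous factor, in transfected human HepG2 liver cells. After 24 h dosing, RNA isolated, reverse-transcribed, amplified and resolved by capillary electrophoresis; induction scored versus DMSO.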

For test [17], the target named is human Peroxisome Proliferator-activated Receptor alpha (PPARa), PPARA (gene 5465) (UniProt Q07869). Description: ATG_PPARa_TRANS: Attagene TRANS-FACTORIAL HepG2 Assay for human Peroxisome Proliferator-activated Receptor alpha (PPARa) (AID 2283001; active = hit-call score of the fitted dose curve at least 0.9, where 1 is the maximum). The method in brief:
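Exposure: 24 h, transiently transfected HepG2 cells. Endpoint: GAL4-UAS reporter mRNA, RT-PCR with capillary electrophoresis fluorescence. Baseline: DMSO; increases fitted.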

Test [18] concerns the target Cellular tumor antigen p53 (Homo sapiens) (UniProt P04637). In words: ATG_p53_CIS: Attagene CIS-FACTORIAL HepG2 Assay for human p53 Transcription Factor (AID 2282994). To be noted: HepG2 p53 cis-element reporter, Attagene mRNA; actives raise or lower the signal. The method in brief: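 Read-out: reporter mRNA by RT-PCR plus capillary electrophoresis with fluorescence detection. Human HepG2 liver cells carried transfected multi-reporter cis-element constructs, dosed 24 h. Gain or loss of signal fitted bidirectionally against DMSO control.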

Test [19] concerns the target human Retinoic Acid Receptor beta (RARb), RARB (gene 5915) (UniProt P10826). Description: ATG_RARb_TRANS: Attagene TRANS-FACTORIAL HepG2 Assay for human Retinoic Acid Receptor beta (AID 2283004; active = hit-call score of the fitted dose curve at least 0.9, where 1 is the maximum). The method in brief:
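Transient transfection of HepG2 with multiple reporter units → chemical dosing, 24 h → total RNA isolation → RT with oligo(dT) → reporter-specific PCR, 6-FAM primer extension, HpaI digest → capillary electrophoresis. Positive direction vs DMSO control.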

The target of test [20] is Retinoic acid receptor alpha (Homo sapiens) (UniProt P10276). Description: ATG_RARa_TRANS: Attagene TRANS-FACTORIAL HepG2 Assay for human Retinoic Acid Receptor alpha (RARa) (AID 2283005; active = hit-call score of the fitted dose curve at least 0.9, where 1 is the maximum). The gist of the method:
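HepG2 cells transiently transfected with multiple reporter units expressing chimeric RARα-GAL4 fusion, with GAL4-UAS-driven reporters. After 24 h compound exposure, reporter mRNA induction quantified by RT-PCR and capillary electrophoresis with fluorescent labeling; gain-of-signal fitted relative to DMSO control.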

Structures are written as SMILES. Records with an inconclusive call do not appear. Calls of active or inactive are those of the source. The calls were made as follows, unless noted: active = hit-call score of the fitted dose curve at least 0.9, where 1 is the maximum; inactive = score below 0.9.

Sequence of Myc proto-oncogene protein (Homo sapiens) (P01106 whole entry, looked up): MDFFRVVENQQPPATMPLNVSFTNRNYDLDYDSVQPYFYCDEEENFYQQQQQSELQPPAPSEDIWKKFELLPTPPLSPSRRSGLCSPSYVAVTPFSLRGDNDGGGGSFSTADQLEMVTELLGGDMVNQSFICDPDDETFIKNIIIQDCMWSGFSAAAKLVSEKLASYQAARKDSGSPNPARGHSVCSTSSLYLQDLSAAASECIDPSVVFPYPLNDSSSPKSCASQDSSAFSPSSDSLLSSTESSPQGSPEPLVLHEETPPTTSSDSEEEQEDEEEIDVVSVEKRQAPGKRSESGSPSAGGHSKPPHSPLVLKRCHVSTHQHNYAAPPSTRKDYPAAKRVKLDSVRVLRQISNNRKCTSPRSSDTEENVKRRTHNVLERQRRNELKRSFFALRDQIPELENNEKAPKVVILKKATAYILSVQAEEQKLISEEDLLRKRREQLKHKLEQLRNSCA
Sequence of Nuclear respiratory factor 1 (Homo sapiens) (Q16656 whole entry, looked up, the tested form may be a part): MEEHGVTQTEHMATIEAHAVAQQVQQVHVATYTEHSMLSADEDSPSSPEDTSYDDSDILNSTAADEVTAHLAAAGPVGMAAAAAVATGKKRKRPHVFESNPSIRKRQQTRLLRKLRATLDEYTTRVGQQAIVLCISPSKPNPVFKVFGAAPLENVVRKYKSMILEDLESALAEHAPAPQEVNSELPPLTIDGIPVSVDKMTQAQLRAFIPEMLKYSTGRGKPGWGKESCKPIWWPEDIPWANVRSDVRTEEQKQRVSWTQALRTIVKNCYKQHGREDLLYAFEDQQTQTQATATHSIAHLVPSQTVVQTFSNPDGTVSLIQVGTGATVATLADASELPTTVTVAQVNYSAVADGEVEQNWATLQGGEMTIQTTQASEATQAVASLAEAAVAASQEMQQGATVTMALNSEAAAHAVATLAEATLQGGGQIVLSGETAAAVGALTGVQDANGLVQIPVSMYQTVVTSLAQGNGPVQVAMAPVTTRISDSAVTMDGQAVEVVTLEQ
Sequence of human Peroxisome Proliferator-activated Receptor alpha (PPARa), PPARA (gene 5465) (Q07869 whole entry, looked up, the tested form may be a part): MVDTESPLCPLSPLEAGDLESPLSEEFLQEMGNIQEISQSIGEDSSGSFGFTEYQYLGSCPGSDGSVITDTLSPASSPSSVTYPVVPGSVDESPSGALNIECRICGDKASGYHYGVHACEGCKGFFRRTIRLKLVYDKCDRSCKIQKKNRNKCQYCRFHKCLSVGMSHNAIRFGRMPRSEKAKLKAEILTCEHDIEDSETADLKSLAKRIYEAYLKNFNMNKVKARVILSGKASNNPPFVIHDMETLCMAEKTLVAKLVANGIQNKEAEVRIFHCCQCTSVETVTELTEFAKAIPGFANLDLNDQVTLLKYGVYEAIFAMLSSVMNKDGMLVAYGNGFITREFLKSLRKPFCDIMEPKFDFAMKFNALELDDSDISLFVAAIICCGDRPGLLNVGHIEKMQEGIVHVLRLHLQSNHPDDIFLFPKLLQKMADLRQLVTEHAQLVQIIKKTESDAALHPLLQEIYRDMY
Sequence of human Retinoic Acid Receptor beta (RARb), RARB (gene 5915) (P10826 whole entry, looked up): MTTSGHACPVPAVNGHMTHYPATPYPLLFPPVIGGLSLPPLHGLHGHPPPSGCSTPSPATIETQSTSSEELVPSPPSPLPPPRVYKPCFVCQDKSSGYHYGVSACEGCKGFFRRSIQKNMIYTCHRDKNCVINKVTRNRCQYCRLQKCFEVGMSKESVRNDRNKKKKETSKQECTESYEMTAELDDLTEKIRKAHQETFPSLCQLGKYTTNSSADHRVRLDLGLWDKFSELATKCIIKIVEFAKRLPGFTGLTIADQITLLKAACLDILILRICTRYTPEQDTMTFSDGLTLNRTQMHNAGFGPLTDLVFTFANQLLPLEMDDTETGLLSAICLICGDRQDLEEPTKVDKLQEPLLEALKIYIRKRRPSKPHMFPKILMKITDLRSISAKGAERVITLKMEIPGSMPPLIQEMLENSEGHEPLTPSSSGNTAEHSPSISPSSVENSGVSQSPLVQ
Sequence of Retinoic acid receptor alpha (Homo sapiens) (P10276 whole entry, looked up, the tested form may be a part): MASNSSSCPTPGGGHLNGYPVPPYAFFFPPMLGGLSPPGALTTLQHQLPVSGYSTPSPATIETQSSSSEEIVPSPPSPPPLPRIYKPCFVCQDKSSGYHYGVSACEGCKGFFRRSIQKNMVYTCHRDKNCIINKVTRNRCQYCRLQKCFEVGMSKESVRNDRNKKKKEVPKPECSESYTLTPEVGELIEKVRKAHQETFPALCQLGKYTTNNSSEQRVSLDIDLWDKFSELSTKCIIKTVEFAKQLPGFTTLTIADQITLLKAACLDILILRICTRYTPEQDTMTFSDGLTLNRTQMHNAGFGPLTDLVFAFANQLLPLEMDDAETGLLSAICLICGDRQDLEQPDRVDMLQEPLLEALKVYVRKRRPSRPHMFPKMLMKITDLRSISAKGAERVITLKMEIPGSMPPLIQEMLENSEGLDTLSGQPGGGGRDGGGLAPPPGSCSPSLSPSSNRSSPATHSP
Sequence of Cellular tumor antigen p53 (Homo sapiens) (P04637 whole entry, looked up): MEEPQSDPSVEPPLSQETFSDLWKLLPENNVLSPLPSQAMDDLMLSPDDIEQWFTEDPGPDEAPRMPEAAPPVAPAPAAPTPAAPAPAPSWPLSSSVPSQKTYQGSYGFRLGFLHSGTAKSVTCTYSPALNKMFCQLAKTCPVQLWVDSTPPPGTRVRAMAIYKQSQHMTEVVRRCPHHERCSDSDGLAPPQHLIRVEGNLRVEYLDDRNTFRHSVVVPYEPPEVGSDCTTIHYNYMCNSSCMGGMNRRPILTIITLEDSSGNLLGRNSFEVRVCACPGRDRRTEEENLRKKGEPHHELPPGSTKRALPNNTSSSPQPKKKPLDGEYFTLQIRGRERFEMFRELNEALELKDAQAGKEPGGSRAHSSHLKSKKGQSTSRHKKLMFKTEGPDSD
Sequence of Nuclear receptor subfamily 1 group I member 2 (Homo sapiens) (O75469 whole entry, looked up, the tested form may be a part): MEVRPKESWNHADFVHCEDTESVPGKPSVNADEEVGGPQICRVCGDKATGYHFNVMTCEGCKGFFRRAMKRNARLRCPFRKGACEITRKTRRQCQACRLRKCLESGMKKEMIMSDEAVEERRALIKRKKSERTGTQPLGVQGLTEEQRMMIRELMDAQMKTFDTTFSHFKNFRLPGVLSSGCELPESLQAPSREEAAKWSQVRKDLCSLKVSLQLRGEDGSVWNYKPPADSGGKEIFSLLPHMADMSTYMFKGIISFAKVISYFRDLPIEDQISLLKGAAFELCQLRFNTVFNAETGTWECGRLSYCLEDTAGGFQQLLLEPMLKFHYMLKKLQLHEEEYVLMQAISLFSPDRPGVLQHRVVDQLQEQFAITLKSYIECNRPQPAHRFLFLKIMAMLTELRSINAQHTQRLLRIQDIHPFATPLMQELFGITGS

`CC(C)(C)c1ccccc1OP(=O)(Oc1ccccc1)Oc1ccccc1`: the call in test [1], in test [2], in [3], in [4], in [5] and in [7] was inactive. Besides, the molecule was classed as inactive in test [12]. The AC50 in test [6] was 19.8 µM (active); in [8], 20 µM (active); in test [9] it was 20 µM (active); in test [10], 28.6 µM (active); in test [11], 26.2 µM (active); in test [13], 31.9 µM (active). For the same molecule, the AC50 in test [14] was 20 µM (active); in test [15] it was 3.63 µM (active); in [16], 0.156 µM (active).

For the molecule `O=C(O)C(Cl)Cl`, the molecule was classed as inactive in [1], in test [2], in [3], in test [4], in [6] and in [7]. Further, the result in test [8], in test [9], in test [10], in test [11], in test [12] and in test [13] was inactive. Further, the outcome in [14] and in test [15] was inactive.

Take `O=C(O)CF`: the molecule was classed as inactive in test [1], in [2], in [3], in [4], in test [6] and in test [7]. In addition, the molecule was called inactive in test [17].

Consider `CCCCN(CCCC)SN(C)C(=O)Oc1cccc2c1OC(C)(C)C2`, for which the outcome in test [1], in test [2], in test [3], in test [4], in [5] and in test [7] was inactive. Also, in test [12], the molecule was called inactive. Moreover, the AC50 in [6] was 31.6 µM (active); in [8], 20 µM (active); in [9], 32.3 µM (active); in test [10], 28.4 µM (active); in test [11] it was 29.3 µM (active); in [13], 29.8 µM (active). Also, the AC50 in [14] is 19.8 µM (active); in [15] it was 12.3 µM (active).

For `N#Cc1c(-c2ccc(Cl)cc2)[nH]c(C(F)(F)F)c1Br`, the molecule was called inactive in test [1], in test [3], in [4], in test [5], in [18] and in [17]. For the same molecule, the outcome in test [12], in [13], in test [19] and in test [20] was inactive. Further, the AC50 in test [6] was 0.0823 µM (active); in [7], 0.0675 µM (active); in test [8], 20 µM (active); in test [9] it was 0.469 µM (active); in test [10] it was 6.03 µM (active); in test [11], 0.796 µM (active). For the same molecule, the AC50 was 0.393 µM (active) in [14] and 0.573 µM (active) in [15].
